High-throughput results from PubChem BioAssay.
A selection: hits, their analogues and other compounds. The true share with any hit is near 3.2%.
DAGLB inh – blocks human DAGLB lipase activity. Q8NCG7. HEK293T DAGLB membrane lysate, EnzChek fluorogenic substrate. inhibition, % at 5.17 µM. hit rate 0.059% among 340,000. AID 504411; in the data active means inhibition above about 34%;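 further: 0% = enzyme with vehicle and 100% = wells lacking enzyme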
Target sequence (Q8NCG7 whole entry, looked up): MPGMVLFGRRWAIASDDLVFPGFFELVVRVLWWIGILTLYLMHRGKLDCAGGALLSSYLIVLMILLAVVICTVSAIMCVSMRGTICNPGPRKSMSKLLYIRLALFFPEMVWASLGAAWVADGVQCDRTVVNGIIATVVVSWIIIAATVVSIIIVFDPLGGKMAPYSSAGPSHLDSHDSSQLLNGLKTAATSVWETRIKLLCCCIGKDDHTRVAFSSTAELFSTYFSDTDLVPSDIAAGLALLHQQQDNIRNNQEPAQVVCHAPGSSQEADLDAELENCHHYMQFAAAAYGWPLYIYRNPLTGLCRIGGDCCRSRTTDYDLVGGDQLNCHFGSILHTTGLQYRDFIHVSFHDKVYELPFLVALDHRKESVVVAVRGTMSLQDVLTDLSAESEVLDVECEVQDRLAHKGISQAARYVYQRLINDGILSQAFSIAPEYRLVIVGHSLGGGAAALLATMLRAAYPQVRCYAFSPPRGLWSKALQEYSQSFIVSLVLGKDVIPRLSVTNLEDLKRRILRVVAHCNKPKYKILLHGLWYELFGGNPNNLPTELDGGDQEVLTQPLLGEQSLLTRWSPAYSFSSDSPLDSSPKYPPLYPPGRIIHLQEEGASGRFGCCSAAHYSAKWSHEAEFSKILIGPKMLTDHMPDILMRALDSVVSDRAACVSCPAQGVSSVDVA
rCAG binder – molecules binding r(CAG) RNA repeats; AID 651821; hit rate 1.3% among 370,000; r(CAG) RNA repeat, TO-PRO-1 dye displacement fluorescence; inhibition, % at 3 µM;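 active means inhibition above the plate cutoff, the mean of all test compounds on that plate plus 3 SD, cut at about 35% in these data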;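 further: 0% = DMSO alone and 100% = 100 µM mitoxantrone as full dye displacement; higher means more dye released from RNA so lower well fluorescence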
NadD inh – inhibitors of Staphylococcus aureus NadD; purified NadD enzyme, colorimetric absorbance read-out; inhibition, % at 20 µM; hit rate 0.78% among 360,000; AID 602399; in the data active means inhibition above about 26%
MsrA inhibitor – inhibitors of bovine MsrA; purified bovine MsrA, absorbance read-out; inhibition, % at 15.5 µM; hit rate 0.75% among 360,000; in the data active means inhibition above about 4.5%;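 further: 0% = vehicle wells with enzyme and 100% = reference inhibitor wells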
Pemphigus Ab inh – inhibitors of pemphigus antibody binding to human desmoglein-3; DSG3-coupled beads, scFv-anti-DSG3-GFP binding, flow cytometry; stronger effect = lower value; binding (percent of control), % at 10 µM; hit rate 0.48% among 310,000; P32926;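 active means binding more than 3 SD below its plate's average and above zero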
bovine MsrA act – activates bovine MsrA enzyme. purified bovine MsrA, absorbance read-out. activation, % at 10.6 µM. hit rate 0.3% among 360,000. AID 602163; in the data active means activation above about 7.5%;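 further: 0% = vehicle and 100% = reference activator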
* hit, by the source's call; · = not tested or not shown; ! = not active in a repeat.

SMILES	DAGLB inh	rCAG binder	NadD inh	MsrA inhibitor	Pemphigus Ab inh	bovine MsrA act
O=CC(O)C1OC(=O)C(O)C1O (stereo not drawn)	-1	-1	0	-1	86*	-7
Cc1ccc2cc(-c3noc(C4CCCCC4)n3)c(=O)[nH]c2c1	-3	2	1	0	-18*	0
CN(C)Cc1c(C(=O)N/N=C/c2cccc3ccccc23)nnn1-c1nonc1N	0	0	7	0	56*	-13
C/C(=N/NC(=O)c1cc2ccccc2cc1O)C1C(=O)c2ccccc2C1=O	26	100*	27	2	·	-6
CC(=O)Nc1cc(-c2ccc(N)cc2)cn2c(-c3cccc(C(F)(F)F)c3)cnc12	·	11	11	1	·	-2
CCN1C(=O)/C(=C/c2cn(-c3ccccc3)nc2-c2cccnc2)SC1=S	-2	4	10	1	133	2
COc1cc(/C=N/N2CCN(Cc3ccccc3)CC2)cc(OC)c1OC(C)=O	-4	-7	-3	0	118	-5
Cc1ccc(C2=NN=C(NC(=O)CSc3nnc4c5ccccc5n(C)c4n3)SC2)cc1	-40	·	82*	·	92	-2
Cc1noc(NS(=O)(=O)c2ccc(NC(=O)/C=C/c3ccc(C(C)C)cc3)cc2)c1C	9	85*	14	1	·	-4
Cc1ccc(-c2nc3ccccc3s2)cc1NC(=S)NC(=O)c1ccccc1	-4	4	-2	0	103	1
COc1ccc(Cl)cc1NC(=O)CSc1nc(NS(=O)(=O)c2ccccc2)cc(=O)[nH]1	10	17	2	-1	109	-3
COc1cc2c(cc1NC(=O)CN(C)Cc1ccc(OC)c(OC)c1)oc1ccccc12	-2	6	-3	4.6*	99	-7
COc1ccc(C2=CC3=C(Br)C(=O)C(C)(O)C(=O)C3=CO2)cc1 (stereo not drawn)	17	·	4	·	91	-4
COc1ccccc1NC(=O)c1ccc(-n2ccnc2)c([N+](=O)[O-])c1	1	3	2	1	66*	-1
C[C@@H]1CN([C@@H](C)CO)C(=O)CCCn2cc(nn2)CO[C@H]1CN(C)C(=O)Nc1ccc(N2CCN(C)CC2)cc1	·	-1	·	2	·	·
Cc1ccc(-n2c(SCc3cccc(F)c3)nc3sc4c(c3c2=O)CCCC4)cc1	·	6	·	·	·	·
N#Cc1cc(Sc2ccccn2)c(Sc2ccccn2)cc1C#N	-4	3	0	0	73*	-14
CC(C(=O)Nc1ccc(Br)cc1)N(C)CC(=O)NCc1ccco1 (stereo not drawn)	-1	3	-4	-1	·	-2
C[C@H](O)[C@@H]1CN2CCc3c([nH]c4c(-c5ccc6c(c5)OCO6)cccc34)[C@@H]2C[C@@H]1N(C)C(=S)NCCc1ccccc1	·	8	·	·	·	·
O=C(NCc1ccccc1)C1CCN(S(=O)(=O)c2cccc3cccnc23)CC1	-1	2	-5	0	90*	-4
Cc1ccc(S(=O)(=O)c2cc3c(=O)n4cccc(C)c4nc3n(C3CCCCC3)c2=N)cc1	-1	·	13	·	99	-3
O=C(Nc1ccccc1)c1ccccc1OCc1ccc(S(=O)(=O)N2CCOCC2)cc1	-2	-3	3	1	67*	-5
O=C(OCc1nnc(-c2ccccc2)o1)c1cc([N+](=O)[O-])ccc1Cl	-7	0	-9	0	71*	-12
Cc1cccc(S(=O)(=O)NC(=O)C2(C)CCN2C(=O)CCc2ccccc2)c1 (stereo not drawn)	·	5	5	-1	·	-3
CC(=O)c1c(OC(=O)c2ccco2)c2ccccc2n1C	-1	-4	-6	4.6*	96	-2
SMILES	DAGLB inh	rCAG binder	NadD inh	MsrA inhibitor	Pemphigus Ab inh	bovine MsrA act
CCn1c(C)cc(/C=C2\NC(=O)N(CC(=O)Nc3cccc(C)c3)C2=O)c1C	2	25	43*	4	96	-5
Nc1c(C(=O)Nc2cccc(F)c2)nnn1-c1cccc(C(F)(F)F)c1	-3	-1	0	0	93*	0
Cc1ccc(C(=O)C2C(c3ccc(-c4ccccc4[N+](=O)[O-])o3)NC(=O)NC2(O)C(F)(F)F)cc1 (stereo not drawn)	0	-4	-2	-1	76	4
Cc1ccc(N=Cc2cc(Cc3ccccc3Cl)cc([N+](=O)[O-])c2O)c(O)c1	22	·	42*	·	103	-10
O=C(O)COc1ccc(-c2nc(-c3ccccc3)c(-c3ccccc3)[nH]2)cc1	6	26	-9	1	·	-2
CCOc1ccc2nc(N3C(=O)C(O)=C(C(=O)c4ccco4)C3c3ccco3)sc2c1 (stereo not drawn)	4	22	13	1	94	-4
O=C(C=P(c1ccccc1)(c1ccccc1)c1ccccc1)c1ccccc1-c1ccccc1C(=O)C=P(c1ccccc1)(c1ccccc1)c1ccccc1	5	8	56*	-1	92	-10
COc1ccc(-c2c(C(F)(F)F)[nH]n3c(=O)cc(-c4ccccc4)nc23)cc1	12	38*	17	-1	·	-2
CCOC(=O)C1=CCC(c2ccccc2)N(S(=O)(=O)c2ccccc2C)C1 (stereo not drawn)	·	-1	-3	0	·	-1
CCN1/C(=C/c2ccc3cc(C)ccc3[n+]2CC)Sc2ccc3sccc3c21	-3	·	44*	·	12	0
CCOc1ccc(-c2cc(C(=O)NCCCN3CCN(CC)CC3)c3ccccc3n2)cc1	0	-1	-11	4.6*	100	-1
COc1cc(N=c2ssnc2Cl)cc(OC)c1	-5	6	26	2	62*	-7
CCN(CC)c1ccc(C=NNC(=O)Cc2cc(=O)[nH][nH]2)c(O)c1	·	27	·	·	·	·
CC1=NN(c2nc(-c3ccccc3)cs2)C(=O)C1	27	68*	11	1	99	-5
CN(C)C(=O)c1cc2c(c(-c3cccc(C4=CCCCC4)c3)n1)[C@@H](CCO)N(S(=O)C(C)(C)C)C2 (stereo partly drawn)	·	7	-5	1	·	-5
N#C/C(=C\c1cccc([N+](=O)[O-])c1)C(=O)NCc1cccnc1	-2	0	14	1	89	-4
O=C(Cc1csc(NC(=O)Nc2cccc(Cl)c2)n1)NCc1cccnc1	3	33	2	-1	103	-2
